Sampled rows, rich in hits. Any-hit rate of the full collection: about 10%.
HP1b binding inh: blocks HP1-beta chromodomain binding to methylated histone tails; P83916; AlphaScreen HP1-beta / biotin-H3K9me3 peptide binding; Potency, µM (top dose mostly 114 µM), without a hit: at the top dose activity change, negative = inhibition, most hits filed as inhibitors; actives 0.56% (n = 390,000); AID 540317; also: nearly all actives have a fitted effect of over 70% in size
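Compound inhibition of the preformed complex between 50 nM HP1-beta and 50 nM biotinylated H3K9me3 peptide was read by AlphaScreen. Buffer was PBS pH 7.4 with 0.01% Tween-20. Incubations ran 30 min at room temperature, with 10 ug/mL donor/acceptor beads.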
BAZ2B block: blocks human BAZ2B. Q9UIF8. AlphaScreen BAZ2B-H3K14Ac peptide displacement. Potency, µM (titrated, usually from 114 µM), inactives show at the highest dose activity change, negative = inhibition, usual class: inhibitors. actives 4.4% (n = 360,000); also: % is scaled to controls: 0 for no effect and ±100 for the full control effect; nearly all actives have a fitted effect of over 60% in size
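Multi-concentration screen (max 110 uM) measuring displacement of acetylated histone H3 peptide from BAZ2B by AlphaScreen, using 50 nM protein, 50 nM peptide and 10 ug/mL streptavidin donor plus Ni-chelate acceptor beads.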
G9a inh: G9a (human) methyltransferase inhibition; Q96KQ7; G9a H3K9 monomethylation, AlphaScreen, 2 h; Potency, µM (top dose mostly 102 µM), for the others: at the top dose activity, negative = inhibition, hits mostly inhibitors; actives 8.8% (n = 350,000); AID 504332; also: % is scaled to controls: 0 for no effect and ±100 for the full control effect; nearly all actives have a fitted effect of over 75% in size
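Step 1: enzyme (final 20 nM) with compound, 15 min RT. Step 2: substrate peptide 500 nM and SAM 20 uM, 2 h RT. Step 3: anti-H3K9me1 antibody and AlphaScreen beads, 10 min, then plate read.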
GLS inh: inhibitors of human glutaminase (GLS) | Potency, µM (series often up to 45.5 µM), for inactives: at the highest dose activity change, negative = inhibition, hits mostly inhibitors | GLS enzymatic activity, qHTS titration | actives 0.21% (n = 410,000) | O94925; also: % is scaled to controls: 0 for no effect and ±100 for the full control effect
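Read-out is an Amplex red fluorescence increase coupled through glutamate oxidase and HRP, measured before and after 30 min room-temperature incubation. hKGA is in 45 mM KH2PO4 (pH 8.2) with 0.02% Tween-20; glutamine added as 1mM solution.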
L3MBTL1 inh: blocks human L3MBTL1 | Q9Y468 | AlphaScreen L3MBTL1–H3K9me1 peptide binding | Potency, µM (series often up to 57.1 µM), inactives show top-dose activity, negative = inhibition, hits mostly inhibitors | actives 0.66% (n = 230,000); also: % is scaled to controls: 0 for no effect and ±100 for the full control effect; nearly all actives have a fitted effect of over 60% in size
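L3MBTL1 (50 nM) pre-complexed 30 min with biotinylated H3(1-15)K9me1 peptide (75 nM), then compounds added for 30 min at room temperature; AlphaScreen streptavidin donor/nickel chelate acceptor beads (10 ug/mL final) read after 30 min dark incubation.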
JMJD2A Tudor inh: JMJD2A Tudor domain (human) inhibition. O75164. AlphaScreen JMJD2A-Tudor / H3K4me3 peptide binding. Potency, µM (doses to about 114 µM), for the others: at the top dose activity change, negative = inhibition, hits mostly inhibitors. actives 4.4% (n = 390,000). AID 504339; also: % is scaled to controls: 0 for no effect and ±100 for the full control effect; nearly all actives have a fitted effect of over 50% in size
Starred values were filed as active, the others as inactive; ? = inconclusive; . = no result shown; [ ] = dose if it differs, or a comment. Calls follow the shape of the dose curve; as a rule, active = well fitted curve in the direction sought with a large enough effect; inconclusive = small, poorly fitted or top-dose-only effect, or another doubt; inactive = no such curve, though single readings can be large; an effect the other way counts as inactive or inconclusive. Potency is read from the fitted curve at half-maximal effect.

SMILES | HP1b binding inh | BAZ2B block | G9a inh | GLS inh | L3MBTL1 inh | JMJD2A Tudor inh
O=C(CSc1nccc(=O)[nH]1)c1cc2ccccc2o1 | 22% | -22% | 0%[59 µM] | 4% | -12% | -20%
CCCN(Cc1cccs1)C(=O)Nc1ccc(Br)c(C)c1 | 112% | 29% | 29%[59 µM] | 0% | . | 36%
COc1ccc(Nc2cc(C(=O)NCCCN3CCN(c4ccc(OC)cc4)CC3)c3ccccc3n2)cc1 | ? | 14µM* | 11µM* | 33% | . | 22µM*
COc1ccc(NCc2nc3ccccc3n2CCOc2ccc(C)cc2)cc1 | 40µM* | 10µM* | 14µM* | ? | ? | 11µM*
Cc1c(NC(=S)NC(=O)c2cccc3ccccc23)cccc1C(=O)O | 25% | -17% | -44% | 13% | . | -3%
COc1cc(C2SCCS2)cc(Br)c1Oc1ncccc1[N+](=O)[O-] | ? | ? | 10µM* | -12% | -2% | ?
Cc1cc[n+](-c2ccccc2)c2ccccc12 | 39% | -34% | 25µM* | -6% | 8% | -23%
O=C(NCc1ccccc1Cl)C1CCN(S(=O)(=O)Cc2ccccc2)CC1 | 39% | -5% | ? | -15% | . | -8%
Clc1ccc(CSc2nnc(-c3cccnc3)n2Cc2ccco2)c(Cl)c1 | 3% | -24% | 35µM* | -3% | -26% | -14%
COCCNC(=O)CSc1nnc(-c2ccc(OC)c(OC)c2)c(-c2ccc(OC)c(OC)c2)n1 | -6% | -4% | -7%[59 µM] | ? | . | -11%
CCCN1C(=O)c2ccccc2NC1c1ccc(OC)c(COc2cccc(OC)c2)c1 (stereo not given) | 17%[57 µM] | . | . | . | . | -18%[57.1 µM]
CC(=O)N(c1ccc2oc(=O)sc2c1)S(=O)(=O)c1ccccc1 | 5% | ? | 25µM* | 4% | 0% | -2%[11.4 µM]
CCCCOC(=O)Nc1ccc(S(=O)(=O)Nc2cc(C)nc(C)n2)cc1 | 27% | 12% | 11%[59 µM] | 1% | 5% | -15%
CCCc1nc2nc(C)c(NS(=O)(=O)c3ccc([N+](=O)[O-])cc3)c(=O)n2[nH]1 | 53% | 6% | 79µM* | 23% | . | -5%
CCOc1ccc(NC(C)C(=O)N/N=C/c2cccs2)cc1 (stereo not given) | 0% | ? | 45µM* | 6% | -2% | -36%
CCC(=O)Nc1ccc(OCc2cc(C3Nc4ccccc4C(=O)N3Cc3ccccc3)ccc2OC)cc1 (stereo not given) | . | . | . | . | . | -35%
CC(C)Oc1cccc(-c2cc(C(=O)NC(=S)N(C)c3ccccc3C(=O)O)c3ccccc3n2)c1 | ? | -37% | 22µM* | 22% | 10% | -27%
CCc1ccc(S(=O)(=O)Nc2ccc3[nH]c(=O)sc3c2)cc1 | 20%[57 µM] | -4% | -35%[59 µM] | 1% | . | -15%
CCC1CCC(N2CCN(c3ccccc3F)CC2)CC1 (stereo not given) | 8% | -2% | 5% | -2% | 0% | ?
CC1(C)CC(=O)C2=C(C1)NC(Nc1nc3ccccc3o1)=NC2c1ccccc1 (stereo not given) | 20%[57 µM] | . | . | . | . | -2%[57.1 µM]
CCOC(=O)C(=O)Nc1ccc2c(c1)OCO2 | 35% | -25% | 1%[59 µM] | 0% | . | -16%
COc1cc(C2c3c(oc4ccc(F)cc4c3=O)C(=O)N2c2nc(C)c(C)s2)cc(OC)c1OC (stereo not given) | 36% | 32% | 25%[59 µM] | -3% | . | -1%
COc1ccc(N2CCN(CC(O)COc3ccccc3C(C)(C)C)CC2)cc1 (stereo not given) | 20µM* | 32µM* | 11µM* | 33% | . | 22µM*
COc1ccc2sc(SCCCS(=O)(=O)O)[n+](CCCS(=O)(=O)[O-])c2c1 | 27% | 56µM* | ? | 15% | -6% | 16µM*
COc1ccc(N2CCN(C(c3ccccc3)c3sc4nc(-c5ccco5)nn4c3O)CC2)cc1 (stereo not given) | ? | ? | ? | 3% | . | ?
SMILES | HP1b binding inh | BAZ2B block | G9a inh | GLS inh | L3MBTL1 inh | JMJD2A Tudor inh
O=C(O)Cn1c2ccccc2c2n[nH]c(=S)nc21 | -20% | 50µM* | 2.2µM* | -19% | -13% | 20µM*
CC(=O)Nc1cccc(S(=O)(=O)Nc2ccc(C)c(C)c2)c1 | . | . | . | . | . | -16%
COc1ccc(Cl)cc1NC(=S)N(Cc1ccccc1C)CC1CCC(C(=O)O)CC1 (stereo not given) | 8% | 6% | 28µM* | 20% | . | -14%
CCN(CC)CCN(C)C1CCC(c2ccccc2)CC1 (stereo not given) | ? | 56µM* | 8.9µM* | 8% | 8% | 6.3µM*
COc1ccc(OC)c(CCNC(=O)c2ccc3c(c2)N(Cc2ccc(F)cc2)CCS3)c1 | 27% | ? | 14% | 4% | . | -34%
CCn1c(C)nnc1SCC(=O)Nc1cccc(C(F)(F)F)c1 | 6% | 1% | . | 3% | 6% | -16%
COc1cc(Br)cc(CN2CCN(C/C=C/c3ccccc3)CC2)c1O | 8% | 40µM* | 40µM* | -1% | -16% | ?
CCN(Cc1nc2cc(Cl)ccc2c(=O)[nH]1)C(=O)CN1C(=O)NC2(CCCCC2C)C1=O (stereo not given) | -1% | -4% | 50µM* | 1% | 0% | -18%
CCCOc1ccc(C2C(=O)N(C3CCCCCC3)CC(=O)N2CCC)cc1OC (stereo not given) | 20% | 2% | -4%[59 µM] | -9% | . | -25%
Cc1ccc(S(=O)(=O)N/N=C\c2ccc([N+](=O)[O-])o2)cc1 | 4% | -5% | 3.5µM* | 7% | 0% | -25%
Cc1ccc(-c2nc3ncccc3o2)cc1NC(=O)COc1ccc(C(C)C)cc1 | 32% | -6% | 14µM* | -20% | . | -17%
Nn1c(Cc2cccc3ccccc23)nnc1SC1CCOC1=O (stereo not given) | 37% | -37% | ? | -16% | . | 89µM*
Cc1ccc(OCCn2cnc3c2c(=O)n(C)c(=O)n3C)cc1 | 29% | 1% | 45µM* | 0% | . | -6%
CSc1ccc(C2c3c(oc4cc(C)cc(C)c4c3=O)C(=O)N2CCO)cc1 (stereo not given) | 15% | -5% | -3%[59 µM] | -3% | . | -8%
O=C(N/N=C/c1cc(Cl)ccc1O)c1ccncc1 | -11% | 20µM* | 62%[12.7 µM] | -20% | 25µM* | ?
Brc1ccc2nc(-c3cccs3)c(NCC3CCCO3)n2c1 (stereo not given) | 18% | 50µM* | . | 18% | -25% | -24%
Cc1cc(SCC(=O)N/N=C/c2ccc(O)c(O)c2)nc2ccccc12 | ? | 45µM* | . | ? | ? | ?

Compound activity deposited in PubChem by National Center for Advancing Translational Sciences (NCATS).
